# In PubChem BioAssay (NCATS):
# Results filed as inconclusive are left out. Active and inactive are the calls of the source. Unless noted, calls follow the shape of the dose curve; as a rule, active = well fitted curve in the direction sought with a large enough effect; inconclusive = small, poorly fitted or top-dose-only effect, or another doubt; inactive = no such curve, though single readings can be large; an effect the other way counts as inactive or inconclusive.
# Tests used:
# [1] = molecular target: Lysosomal acid glucosylceramidase (Homo sapiens) (UniProt P04062); assay: Glucocerebrosidase-p2 (AID 348; in the data active = potency below about 10 µM; also: potency is read from the fitted curve at half-maximal effect); settings: purified GBA, blue fluorogenic substrate, 40 min
# In short: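 Compounds titrated from 0.6 nM upwards against 0.2 nM enzyme in pH 5.9 citric acid/KH2PO4, taurocholate, tween-20; blue fluorogenic substrate 80 uM, 40 min room temperature, stopped and read Ex 365/Em 440 for AC50.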
# [2] = AP1 Signaling Pathway (AID 357; active = well fitted curve in either direction with a large enough effect, not every such curve was filed as active;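 also: ME-180 reporter cells stimulated with EGF at its EC50 level; % is scaled to controls: 0 for no effect and ±100 for the full control effect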); settings: ME-180 AP-1-bla reporter, EGF-induced, beta-lactamase ratio, 5 h; at 7.69 µM (top of the series) unless noted
# In short: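 AP-1-bla ME-180 cells, Opti-MEM + 0.5% dialyzed FBS, plated overnight 37 °C. Cpd titration + EC50 EGF, 5 h 37 °C. CCF4 2.5 h RT; ex 405, em 460/530 ratio → %activity, AC50.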
# [3] = molecular target: Glucocorticoid receptor (Homo sapiens) (UniProt P04150); assay: GR-GFP Redistribution (AID 450;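 active = compounds whose dose series gives a full or clear partial fitted curve of increased nuclear translocation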; also: potency is read from the fitted curve at half-maximal effect); settings: U2OS GR-GFP nuclear translocation, laser cytometry, 2 h
# [4] = molecular target: Glucocorticoid receptor (Homo sapiens) (UniProt P04150); assay: GR-EFC Redistribution (AID 451; calls by dose curve; also: potency is read from the fitted curve at half-maximal effect); settings: CHO-K1 GR-EFC translocation, beta-gal luminescence, 2 h
# In short: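 CHO-K1 cells expressing nuclear EA and GR-ED fragments of b-gal; compounds titrated up to 46 uM final, 2 h at 37 C. GR nuclear translocation read as complemented b-gal luminescence after 1 h RT detection.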
# [5] = molecular target: Mitogen-activated protein kinase 10 (Mus musculus) (UniProt Q61831); assay: JNK3 AlphaScreen Assay (AID 530; active = well fitted curve in either direction with a large enough effect, not every such curve was filed as active;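 also: kinase came from lysate of stimulated human HepG2 cells; signal reports phosphorylation of biotinylated GST-cJun 1-79 at Ser73 with 10 µM ATP; % is scaled to controls: 0 for no effect and ±100 for the full control effect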)
# In short: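 qHTS format: compounds tested as titrations against IL-1beta/TNF-alpha-activated HepG2 lysate JNK3 with biotin-GST-cJun substrate and 10 uM ATP at room temperature. Loss of anti-phospho-cJun AlphaScreen signal indicates inhibition.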
# [6] = molecular target: Cytochrome P450 2C9 (Homo sapiens) (UniProt P11712); assay: qHTS Assay for Inhibitors and Substrates of Cytochrome P450 2C9 (AID 883); also: potency is read from the fitted curve at half-maximal effect; nearly all actives have a fitted effect of over 60% in size
# In short: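 Signal: luciferase luminescence reporting luciferin produced by CYP2C9. Conditions: 10nM enzyme, Luciferin-H 100uM at KM, 25mM KPO4, 37C, 60 min NADPH-driven reaction. Reference: 57uM sulphaphenazole as 100% inhibition.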
# [7] = molecular target: Cytochrome P450 3A4 (Homo sapiens) (UniProt P08684); assay: qHTS Assay for Activators of Cytochrome P450 3A4 (AID 885); also: nearly all actives have a fitted effect of over 65% in size
# In short: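 Human CYP3A4 (20 nM) with Luciferin-PPXE at 25 uM (its KM) in 200 mM KPO4; 10 min compound preincubation, then NADPH regeneration and 60 min reaction at RT. Luciferin read by luminescence; normalized to 57 uM ketoconazole full inhibition.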
# [8] = qHTS Assay for Lipid Storage Modulators (AID 1519; calls by dose curve); settings: Drosophila S3 cells, BODIPY lipid droplet/cell ratio, laser cytometry, cells loaded with oleic acid; for activity change, negative = inhibition: at 57.5 µM (top of the series)
# In short: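 Cells seeded at 5,000 per well were treated with compounds over a concentration series and loaded with oleic acid (400 uM, as added). Lipid droplet fluorescence (488 nm excitation, 500-530 nm channel) was read by laser-scanning cytometry and normalized to 20 uM Triacsin C.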
# [9] = Primary qHTS for small molecule stabilizers of the endoplasmic reticulum resident proteome: Secreted ER Calcium Modulated Protein (SERCaMP) assay (AID 1508630); also: % is scaled to controls: 0 for no effect and ±100 for the full control effect
# In short: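 GLuc-SERCaMP-expressing SH-SY5Y cells, pretreated 16 h with compound, are challenged with thapsigargin to empty ER calcium stores; after 4 h, coelenterazine is added directly to the medium and luminescence is imaged.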
# [10] = molecular target: Rap guanine nucleotide exchange factor 3 (Homo sapiens) (UniProt O95398); assay: Confirmatory qHTS for agonist of cAMP-regulated guanine nucleotide exchange factor 3 (EPAC1) (AID 1645881);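 also: EPAC1 catalysed release of BODIPY-GDP from Rap1B seen as fluorescence loss; 100% = effect of cAMP agonist control; nearly all actives have a fitted effect of over 75% in size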
# [11] = molecular target: Rap guanine nucleotide exchange factor 4 (Homo sapiens) (UniProt Q8WZA2); assay: Confirmatory qHTS for antagonist of cAMP-regulated guanine nucleotide exchange factor 4 (EPAC2) (AID 1645885); also: nearly all actives have a fitted effect of over 25% in size; also: potency is read from the fitted curve at half-maximal effect
# [12] = molecular target: Cytochrome P450 1A2 (Homo sapiens) (UniProt P05177); assay: p450-cyp1a2 (AID 410; calls by dose curve; also: potency is read from the fitted curve at half-maximal effect)
# In short: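 Inhibition was calculated relative to 57 uM furafylline (full inhibition). The reaction used human CYP1A2 at 20nM with Luciferin-ME at its Km, 100uM, driven by an NADPH-regenerating system for 60 min at room temperature.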
# [13] = NFAT Signaling Pathway (AID 444; active = well fitted curve in either direction with a large enough effect, not every such curve was filed as active;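 also: carbachol stimulus at about its EC50 of 1 µM final; % is scaled to controls: 0 for no effect and ±100 for the full control effect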); settings: Jurkat NFAT-bla M1, carbachol, beta-lactamase ratio, 5 h; at 7.69 µM (top of the series) unless noted
# In short: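 Jurkat cells with NFAT-driven β-lactamase reporter and co-expressed M1 receptor, stimulated with carbachol (final 1 uM, ~EC50), compound titration, 5 h at 37 °C. CCF4 loaded 1 h at RT; 460/530 nm ratio gave %activity and AC50.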
# [14] = Stat Signaling Pathway (AID 446; active = well fitted curve in either direction with a large enough effect, not every such curve was filed as active); settings: ME-180 SIE beta-lactamase reporter, IL-6 stimulated, 5 h; at 7.69 µM (top of the series) unless noted
# In short: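 ME-180 cells carrying a SIE-driven beta-lactamase reporter are stimulated with 40 pM IL-6 for 5 h at 37C in the presence of compound. The 460/530 nm FRET substrate ratio is read after 2.5 h at RT. Data are normalised to 300 pM IL-6 and to 125 nM JAK inhibitor controls.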
# [15] = molecular target: Dual specificity protein kinase CLK4 (Homo sapiens) (UniProt Q9HAZ1); assay: qHTS Assay for Inhibitors of CDC-like Kinase 4 (Kinase-Glo Assay) (AID 1770); also: % is scaled to controls: 0 for no effect and ±100 for the full control effect; nearly all actives have a fitted effect of over 65% in size
# In short: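 25 nM Clk4 with 100 uM RS repeat peptide and 1 uM ATP (final) in Tris pH7.5, 10 mM MgCl2, 4.5 h at room temperature. Remaining ATP measured by Kinase-Glo luciferase luminescence.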
# [16] = molecular target: Dual specificity protein kinase CLK4 (Homo sapiens) (UniProt Q9HAZ1); assay: qHTS Assay for Inhibitors of CDC-like Kinase 4 (ADP-Glo Assay) (AID 1771); also: % is scaled to controls: 0 for no effect and ±100 for the full control effect; nearly all actives have a fitted effect of over 70% in size
# In short: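 Kinase reaction: Clk4 at 25 nM, RS repeat peptide substrate at 100 uM, ATP at 1 uM, 1 hr, room temperature. Product ADP detected as luciferase signal via ADP-Glo.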
# [17] = molecular target: Dual specificity protein kinase CLK4 (Homo sapiens) (UniProt Q9HAZ1); assay: qHTS Assay for Inhibitors of CDC-like Kinase 4 (ADP-FP Assay) (AID 1795);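 also: recombinant human CLK4 phosphorylating RS repeat peptide at 1 µM ATP; % is scaled to controls: 0 for no effect and ±100 for the full control effect; nearly all actives have a fitted effect of over 60% in size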
# In short: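 Recombinant Clk4 (6.25 nM) phosphorylated 100 uM RS repeat peptide with 1 uM ATP in 25 mM Tris pH 7.5, 10 mM MgCl2, 0.5 mM EGTA, 2.5 mM DTT, 0.01% Triton X-100 for 1 h. ADP was detected by Transcreener ADP2 competitive fluorescence polarization after 30 min at room temperature.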
# [18] = molecular target: Ubiquitin carboxyl-terminal hydrolase 1 (Homo sapiens) (UniProt O94782); assay: Inhibitors of USP1/UAF1: Pilot qHTS (AID 504865); also: nearly all actives have a fitted effect of over 35% in size; also: potency is read from the fitted curve at half-maximal effect
# In short: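 USP1/UAF1 complex at 1 nM preincubated 15 min at room temperature with compound, then Ub-Rho substrate added at 150 nM final. Fluorescence (480/540 nm) read kinetically in 50 mM HEPES pH 7.8, 0.5 mM EDTA, 1 mM TCEP, 0.1 mg/ml BSA, 0.01% Tween-20.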
# [19] = molecular target: 3',5'-cyclic-AMP phosphodiesterase 4B (Homo sapiens) (UniProt Q07343); assay: qHTS Assay for Inhibitors of PDE-IV (AID 607; active = well fitted activation curve with a large enough effect in the main read-out, with a control signal flat, not every such curve was filed as active; also: % of control where 0% means no effect)
# In short: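 HEK293 ACTOne cells with CNG channel (1000/well), endogenous PDE4; membrane potential dye, compounds up to 22.9 uM final. Fluorescence Ex 535/Em 590; RO 20-1724 (100 uM final) as reference.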
# [20] = molecular target: Rap guanine nucleotide exchange factor 3 (Homo sapiens) (UniProt O95398); assay: Confirmatory qHTS for antagonist of cAMP-regulated guanine nucleotide exchange factor 3 (EPAC1) (AID 1645880);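 also: plate controls were DMSO only for no effect and full effect of the ATA control for full effect; nearly all actives have a fitted effect of over 55% in size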
# In short: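 Nucleotide exchange uses 100 nM EPAC1, 250 nM RAP1B-BODIPY-GDP and 50 uM GDP, with compounds in a concentration-titration series. After 5 min at room temperature, fluorescence (480 nm ex/540 nm em) is read every 5 min for 30 min. Data are normalized to control ATA and DMSO.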
# [21] = molecular target: Rap guanine nucleotide exchange factor 4 (Homo sapiens) (UniProt Q8WZA2); assay: Confirmatory qHTS for agonist of cAMP-regulated guanine nucleotide exchange factor 4 (EPAC2) (AID 1645884);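 also: nucleotide exchange releases bodipy-GDP from Rap1 and this lowers its fluorescence; % is scaled to controls: 0 for no effect and ±100 for the full control effect; nearly all actives have a fitted effect of over 65% in size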
# [22] = qHTS Assay for Identification of Small Molecule Agonists for Hypoxia Response Element Signaling Pathway (AID 914; active = well fitted activation curve with a large enough effect in the signal ratio, with a control signal flat, not every such curve was filed as active; the % refers to the signal ratio; also: % of control where 0% means no effect); settings: ME-180 (cervical carcinoma) HRE-bla reporter, beta-lactamase ratio, CoCl2, 17 h; activation: stronger effect = higher value
# In short: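 Read-out: CCF4 FRET ratio of 460nm to 530nm emission (excitation 405nm) after 2.5 hours at room temperature, taken from HRE-bla ME-180 cells that had been exposed to compound and EC50 CoCl2 for 17 hours.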
# [23] = measured here: cell count channel max response
# [24] = measured here: lipid channel max response
# Chain of Lysosomal acid glucosylceramidase (Homo sapiens) (P04062 whole entry, looked up): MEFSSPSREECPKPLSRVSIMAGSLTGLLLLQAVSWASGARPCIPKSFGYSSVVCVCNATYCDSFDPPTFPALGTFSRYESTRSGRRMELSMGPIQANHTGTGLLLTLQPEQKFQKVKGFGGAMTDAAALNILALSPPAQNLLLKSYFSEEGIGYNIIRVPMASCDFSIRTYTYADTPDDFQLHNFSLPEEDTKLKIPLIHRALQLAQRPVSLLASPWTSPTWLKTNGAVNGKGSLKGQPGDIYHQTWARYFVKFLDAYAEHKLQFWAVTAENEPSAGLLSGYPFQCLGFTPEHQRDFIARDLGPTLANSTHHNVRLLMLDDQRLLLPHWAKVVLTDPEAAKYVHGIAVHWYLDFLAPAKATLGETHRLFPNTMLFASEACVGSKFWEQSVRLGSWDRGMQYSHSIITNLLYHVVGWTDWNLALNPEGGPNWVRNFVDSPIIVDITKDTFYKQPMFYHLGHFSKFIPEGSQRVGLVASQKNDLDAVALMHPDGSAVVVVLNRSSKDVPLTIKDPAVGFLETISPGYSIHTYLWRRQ
# Chain of Rap guanine nucleotide exchange factor 4 (Homo sapiens) (Q8WZA2 whole entry, looked up): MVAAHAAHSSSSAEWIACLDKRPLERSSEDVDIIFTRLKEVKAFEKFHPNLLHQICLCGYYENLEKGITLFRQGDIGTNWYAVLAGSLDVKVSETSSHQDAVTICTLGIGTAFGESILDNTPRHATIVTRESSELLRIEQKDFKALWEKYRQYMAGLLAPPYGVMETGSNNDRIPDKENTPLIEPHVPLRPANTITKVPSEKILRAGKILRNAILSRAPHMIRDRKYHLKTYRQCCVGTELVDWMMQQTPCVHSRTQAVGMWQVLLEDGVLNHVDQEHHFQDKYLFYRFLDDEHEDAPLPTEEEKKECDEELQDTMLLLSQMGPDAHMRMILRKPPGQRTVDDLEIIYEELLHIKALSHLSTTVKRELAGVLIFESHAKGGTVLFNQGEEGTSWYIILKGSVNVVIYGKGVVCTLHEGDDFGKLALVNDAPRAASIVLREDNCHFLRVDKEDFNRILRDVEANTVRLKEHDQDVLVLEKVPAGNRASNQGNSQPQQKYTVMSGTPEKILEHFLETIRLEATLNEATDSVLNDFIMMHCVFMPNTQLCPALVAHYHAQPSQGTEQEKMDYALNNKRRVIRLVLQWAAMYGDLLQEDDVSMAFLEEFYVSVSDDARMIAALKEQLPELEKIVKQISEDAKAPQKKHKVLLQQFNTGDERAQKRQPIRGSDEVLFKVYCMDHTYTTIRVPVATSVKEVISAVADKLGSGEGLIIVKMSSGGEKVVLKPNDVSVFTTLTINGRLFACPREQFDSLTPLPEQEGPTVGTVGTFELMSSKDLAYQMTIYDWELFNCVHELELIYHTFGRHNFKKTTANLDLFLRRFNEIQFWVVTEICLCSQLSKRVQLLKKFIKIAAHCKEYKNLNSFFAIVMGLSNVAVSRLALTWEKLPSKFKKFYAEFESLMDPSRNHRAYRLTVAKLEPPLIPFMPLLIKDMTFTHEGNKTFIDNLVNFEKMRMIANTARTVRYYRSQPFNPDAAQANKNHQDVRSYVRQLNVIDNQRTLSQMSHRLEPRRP
# Chain of Glucocorticoid receptor (Homo sapiens) (P04150 whole entry, looked up, the tested form may be a part): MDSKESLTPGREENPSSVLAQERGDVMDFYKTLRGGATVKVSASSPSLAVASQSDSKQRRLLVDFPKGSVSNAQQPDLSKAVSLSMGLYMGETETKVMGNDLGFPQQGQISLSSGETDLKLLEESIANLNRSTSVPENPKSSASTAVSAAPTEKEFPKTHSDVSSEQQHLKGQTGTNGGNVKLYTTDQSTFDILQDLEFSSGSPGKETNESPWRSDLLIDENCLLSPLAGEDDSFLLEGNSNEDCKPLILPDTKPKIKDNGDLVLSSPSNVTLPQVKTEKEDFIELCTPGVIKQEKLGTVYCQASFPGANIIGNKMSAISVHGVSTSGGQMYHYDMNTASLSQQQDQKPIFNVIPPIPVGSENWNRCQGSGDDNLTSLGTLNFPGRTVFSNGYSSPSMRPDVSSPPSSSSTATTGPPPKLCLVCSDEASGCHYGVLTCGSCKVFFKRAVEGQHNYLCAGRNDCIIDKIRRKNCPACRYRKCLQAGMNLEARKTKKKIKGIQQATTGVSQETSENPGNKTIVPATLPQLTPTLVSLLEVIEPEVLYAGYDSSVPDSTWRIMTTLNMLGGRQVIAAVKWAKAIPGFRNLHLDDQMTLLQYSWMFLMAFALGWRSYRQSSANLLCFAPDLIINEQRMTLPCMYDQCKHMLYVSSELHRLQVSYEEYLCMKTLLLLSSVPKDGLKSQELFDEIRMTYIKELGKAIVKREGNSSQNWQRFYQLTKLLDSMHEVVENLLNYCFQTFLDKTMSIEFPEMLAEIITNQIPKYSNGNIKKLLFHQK
# Chain of Cytochrome P450 3A4 (Homo sapiens) (P08684 whole entry, looked up): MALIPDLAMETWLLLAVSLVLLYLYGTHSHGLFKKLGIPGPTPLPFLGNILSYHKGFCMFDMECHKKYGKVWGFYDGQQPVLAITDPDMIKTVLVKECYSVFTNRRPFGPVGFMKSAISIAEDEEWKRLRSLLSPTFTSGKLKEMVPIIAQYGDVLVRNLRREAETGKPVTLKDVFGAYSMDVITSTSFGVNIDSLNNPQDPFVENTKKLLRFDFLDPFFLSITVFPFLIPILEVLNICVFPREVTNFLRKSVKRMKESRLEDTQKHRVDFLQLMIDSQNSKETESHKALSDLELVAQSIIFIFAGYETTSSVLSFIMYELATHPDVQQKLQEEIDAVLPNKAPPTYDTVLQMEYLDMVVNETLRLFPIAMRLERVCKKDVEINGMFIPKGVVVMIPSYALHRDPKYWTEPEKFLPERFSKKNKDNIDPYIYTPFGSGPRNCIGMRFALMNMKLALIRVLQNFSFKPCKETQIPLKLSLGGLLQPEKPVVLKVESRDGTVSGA
# Chain of Dual specificity protein kinase CLK4 (Homo sapiens) (Q9HAZ1 whole entry, looked up): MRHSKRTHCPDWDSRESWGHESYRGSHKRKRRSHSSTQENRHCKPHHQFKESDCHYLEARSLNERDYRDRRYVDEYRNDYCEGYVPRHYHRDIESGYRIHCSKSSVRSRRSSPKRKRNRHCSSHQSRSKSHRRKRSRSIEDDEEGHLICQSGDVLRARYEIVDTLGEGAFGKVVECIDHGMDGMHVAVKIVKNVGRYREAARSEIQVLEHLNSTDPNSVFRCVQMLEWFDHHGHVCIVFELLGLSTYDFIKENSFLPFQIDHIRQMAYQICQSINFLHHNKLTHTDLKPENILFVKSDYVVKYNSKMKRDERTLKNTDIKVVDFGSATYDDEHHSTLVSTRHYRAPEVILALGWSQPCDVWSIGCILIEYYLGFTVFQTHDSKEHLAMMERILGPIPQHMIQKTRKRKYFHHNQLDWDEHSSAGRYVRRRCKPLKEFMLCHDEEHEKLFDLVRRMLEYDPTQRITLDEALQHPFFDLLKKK
# Chain of Ubiquitin carboxyl-terminal hydrolase 1 (Homo sapiens) (O94782 whole entry, looked up): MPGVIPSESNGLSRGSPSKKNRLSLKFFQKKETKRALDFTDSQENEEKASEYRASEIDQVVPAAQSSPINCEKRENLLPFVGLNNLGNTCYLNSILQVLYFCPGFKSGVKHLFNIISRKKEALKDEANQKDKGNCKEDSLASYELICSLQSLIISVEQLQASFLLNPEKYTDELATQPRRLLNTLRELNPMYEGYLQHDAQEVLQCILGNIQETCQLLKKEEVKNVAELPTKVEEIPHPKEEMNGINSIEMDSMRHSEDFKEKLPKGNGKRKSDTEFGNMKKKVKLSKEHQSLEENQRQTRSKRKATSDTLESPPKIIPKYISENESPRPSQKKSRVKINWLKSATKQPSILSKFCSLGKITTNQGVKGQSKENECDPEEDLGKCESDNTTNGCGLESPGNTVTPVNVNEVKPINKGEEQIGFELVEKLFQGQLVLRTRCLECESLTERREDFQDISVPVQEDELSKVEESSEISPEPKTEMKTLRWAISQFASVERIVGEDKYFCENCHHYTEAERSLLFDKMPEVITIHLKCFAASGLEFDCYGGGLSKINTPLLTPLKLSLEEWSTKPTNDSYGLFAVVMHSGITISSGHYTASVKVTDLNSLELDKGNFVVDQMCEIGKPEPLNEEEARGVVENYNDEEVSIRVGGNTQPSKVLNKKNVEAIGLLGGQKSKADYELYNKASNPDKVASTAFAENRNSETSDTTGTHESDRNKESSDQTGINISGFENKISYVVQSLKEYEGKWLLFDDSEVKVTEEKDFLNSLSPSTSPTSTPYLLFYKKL
# Chain of Rap guanine nucleotide exchange factor 3 (Homo sapiens) (O95398 whole entry, looked up): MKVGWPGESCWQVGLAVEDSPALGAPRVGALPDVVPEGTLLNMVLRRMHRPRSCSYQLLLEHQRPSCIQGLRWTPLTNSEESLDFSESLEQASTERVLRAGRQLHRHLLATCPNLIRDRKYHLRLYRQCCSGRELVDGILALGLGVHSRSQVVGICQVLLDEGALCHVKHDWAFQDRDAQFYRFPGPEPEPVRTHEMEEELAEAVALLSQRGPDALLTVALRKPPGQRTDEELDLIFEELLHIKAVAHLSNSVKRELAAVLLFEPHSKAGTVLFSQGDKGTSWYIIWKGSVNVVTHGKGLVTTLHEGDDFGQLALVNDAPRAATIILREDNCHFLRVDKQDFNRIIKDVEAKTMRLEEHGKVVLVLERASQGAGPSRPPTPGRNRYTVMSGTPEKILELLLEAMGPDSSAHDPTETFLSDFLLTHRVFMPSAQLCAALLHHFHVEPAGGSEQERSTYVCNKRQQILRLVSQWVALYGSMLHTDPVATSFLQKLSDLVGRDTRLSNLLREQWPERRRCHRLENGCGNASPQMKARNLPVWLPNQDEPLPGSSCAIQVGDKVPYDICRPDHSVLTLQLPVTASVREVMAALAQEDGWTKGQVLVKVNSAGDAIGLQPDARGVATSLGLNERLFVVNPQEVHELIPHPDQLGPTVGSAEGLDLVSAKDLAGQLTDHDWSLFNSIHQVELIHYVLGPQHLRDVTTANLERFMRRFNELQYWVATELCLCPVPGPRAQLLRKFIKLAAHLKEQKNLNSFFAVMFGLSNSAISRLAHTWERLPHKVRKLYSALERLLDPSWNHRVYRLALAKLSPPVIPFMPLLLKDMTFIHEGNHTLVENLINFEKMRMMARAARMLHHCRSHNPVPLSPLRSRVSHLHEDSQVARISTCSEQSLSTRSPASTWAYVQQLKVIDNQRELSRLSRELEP
smiles,measurement,setting,value
O=c1c(-c2cc(F)cc(F)c2)nc2cnc(N3CCNCC3)nc2n1Cc1cccs1,Potency,[1],> 11.4 µM (inactive)
same,"activity change, negative = inhibition",[2],98% [activator] (active)
same,Potency,[3],> 9.22 µM (inactive)
same,Potency,[4],> 46 µM (inactive)
same,outcome,[5],inactive
same,Potency,[6],3.98 µM (active)
same,Potency,[7],inactive
same,"activity change, negative = inhibition",[8],-29.8% (inactive)
same,max response,[8]; [23],-11.3%
same,max response,[8]; [24],-33.5%
same,Potency,[9],inactive
same,outcome,[10],inactive
same,Potency,[11],55.5 µM (active)
N#CCCn1c(=O)cnc2cnc(Oc3ccccc3)nc21,Potency,[1],> 11.4 µM (inactive)
same,"activity change, negative = inhibition",[2],-16.3% (inactive)
same,Potency,[12],15.8 µM (active)
same,"activity change, negative = inhibition",[13],11.7% (inactive)
same,"activity, negative = inhibition",[14],-2.6% (inactive)
same,Potency,[3],> 9.22 µM (inactive)
same,Potency,[4],> 46 µM (inactive)
same,outcome,[5],inactive
same,"activity change, negative = inhibition",[8],5.36% (inactive)
same,max response,[8]; [23],9.06%
same,max response,[8]; [24],13.1%
same,Potency,[15],inactive
same,Potency,[16],inactive
same,Potency,[17],inactive
same,Potency,[18],inactive
same,Potency,[9],inactive
Cc1cn2c(=O)c3ccccc3nc2n2c(=O)c3ccccc3nc12,Potency,[9],inactive
O=C(c1cnccn1)N1CCC[C@@]2(CCN(C(c3ccccc3)c3ccccc3)C2)C1,Potency,[1],> 11.4 µM (inactive)
same,"activity change, negative = inhibition",[2],0.193% (inactive)
same,Potency,[12],15.8 µM (active)
same,"activity change, negative = inhibition",[13],11.2% (inactive)
same,"activity, negative = inhibition",[14],16.5% (inactive)
same,Potency,[4],> 46 µM (inactive)
same,outcome,[5],inactive
same,Potency,[19],inactive
same,Potency,[7],inactive
same,"activity change, negative = inhibition",[8],-1.1% (inactive)
same,max response,[8]; [23],3.2%
same,max response,[8]; [24],5.21%
same,Potency,[9],inactive
same,Potency,[20],inactive
same,outcome,[10],inactive
same,outcome,[21],inactive
COc1cccc(Cn2c(=O)c(-c3cn(C)c4ccccc34)nc3cnc(N4CCNCC4)nc32)c1,Potency,[1],> 11.4 µM (inactive)
same,Potency,[12],15.8 µM (active)
same,Potency,[3],> 9.22 µM (inactive)
same,Potency,[4],> 46 µM (inactive)
same,Potency,[19],inactive
same,Potency,[7],inactive
same,"activity change, negative = inhibition",[8],5.92% (inactive)
same,max response,[8]; [23],13.9%
same,max response,[8]; [24],20.8%
same,Potency,[15],inactive
same,Potency,[16],inactive
same,Potency,[17],inactive
same,Potency,[18],14.1 µM (active)
same,Potency,[9],inactive
same,Potency,[20],inactive
same,outcome,[10],inactive
same,Potency,[11],inactive
CN(C)c1ncc2nc(-c3cccs3)c(=O)n(C[C@H]3CCCO3)c2n1,Potency,[1],> 11.4 µM (inactive)
same,"activity change, negative = inhibition",[2],-15.4% (inactive)
same,Potency,[12],1.58 µM (active)
same,"activity change, negative = inhibition",[13],12.3% (inactive)
same,"activity, negative = inhibition",[14],1.25% (inactive)
same,Potency,[3],> 9.22 µM (inactive)
same,Potency,[4],> 46 µM (inactive)
same,outcome,[5],inactive
same,Potency,[7],inactive
same,activation,[22],-3.72% (inactive)
same,"activity change, negative = inhibition",[8],4.26% (inactive)
same,max response,[8]; [23],14.9%
same,max response,[8]; [24],17.7%
same,Potency,[15],inactive
same,Potency,[16],inactive
same,Potency,[17],inactive
same,Potency,[18],inactive
same,Potency,[9],inactive
same,Potency,[20],inactive
same,Potency,[11],inactive
COc1ccc([C@H]2c3cc(OC)c(OC)cc3C[C@@H](C)[C@@H]2C)cc1OC,Potency,[9],inactive
